Sampled rows, rich in hits. Any-hit rate of the full collection: about 8%.
Gal4-VP16 FLuc: Gal4-VP16 reporter inhibition counter-screen | Drosophila S2 Gal4-VP16 UAS-luciferase, luminescence, 20 h | 310,000 compounds, 3.5% hits | Potency, µM (titrated, usually from 53.6 µM), for the others: at the highest dose activity, negative = inhibition, most hits filed as inhibitors | AID 2546;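 note: Gal4-VP16 expression switched on by copper sulfate through the metallothionein promoter; potency is the fitted concentration of half-maximal effect; nearly all actives have a fitted effect of over 50% in size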
TSHR antag: antagonists of human thyroid stimulating hormone receptor | 330,000 compounds, 0.2% hits | TSHR-expressing cells, TSH-stimulated cAMP HTRF, 2 h; stronger effect = lower value | AID 504810 | activity change, negative = inhibition, % at 11.5 µM;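 active = activity change below a set negative limit, meaning inhibition stronger than a set level, cut at about -70% in these data; inconclusive = activity change between two set negative limits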
Target sequence (P16473 whole entry, looked up): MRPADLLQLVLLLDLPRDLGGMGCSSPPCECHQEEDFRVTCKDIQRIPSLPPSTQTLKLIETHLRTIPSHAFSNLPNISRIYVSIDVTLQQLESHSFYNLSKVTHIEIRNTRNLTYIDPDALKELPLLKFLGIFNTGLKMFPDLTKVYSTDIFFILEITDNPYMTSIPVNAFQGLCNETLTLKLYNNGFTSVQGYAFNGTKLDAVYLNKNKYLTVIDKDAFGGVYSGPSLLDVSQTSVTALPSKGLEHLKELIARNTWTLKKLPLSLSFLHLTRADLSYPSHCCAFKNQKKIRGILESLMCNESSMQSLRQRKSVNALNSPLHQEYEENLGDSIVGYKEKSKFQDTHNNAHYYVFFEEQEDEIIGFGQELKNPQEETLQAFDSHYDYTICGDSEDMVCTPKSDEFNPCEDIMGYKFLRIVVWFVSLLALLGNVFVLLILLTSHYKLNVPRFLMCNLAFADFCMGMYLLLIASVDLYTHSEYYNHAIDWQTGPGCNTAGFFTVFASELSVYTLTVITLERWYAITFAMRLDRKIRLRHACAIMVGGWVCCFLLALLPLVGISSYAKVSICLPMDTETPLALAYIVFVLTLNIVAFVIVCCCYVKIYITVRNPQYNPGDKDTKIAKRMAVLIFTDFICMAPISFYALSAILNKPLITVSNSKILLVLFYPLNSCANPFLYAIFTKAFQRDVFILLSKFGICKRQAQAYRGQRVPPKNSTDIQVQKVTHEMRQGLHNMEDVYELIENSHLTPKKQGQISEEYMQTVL
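Competitive HTRF cAMP read-out (cryptate anti-cAMP antibody, cAMP-d2; 30 min, room temperature) in freshly harvested TSHR cells. Compounds added before TSH at EC80 (4nM final), followed by 2 hours' incubation at 37 deg C.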
Coupling enz: inhibits coupling enzyme system, counter-screen for aldolase hits | 290,000 compounds, 0.67% hits | coupling enzyme system counterscreen, AmpLite Red fluorescence | AID 2472 | activity change, negative = inhibition, % at 58.2 µM, hits read low; in the data active = activity change below about -30%
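Counterscreen lacking aldolase: glyceraldehyde-3-phosphate coupling-enzyme reagent preincubated 10 min at RT with compound (at 57.5 uM final), then substrate/coupling system with AmpLite Red added; fluorescence read at 525/598 nm after 20 min RT.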
ELG1 DNA repair: blocks ELG1-dependent DNA repair in HEK293T cells. HEK293T ELG1-luciferase reporter, luminescence, 16 h; DNA damage induced by 5-fluorouridine. Potency, µM (top dose mostly 46.1 µM), for inactives: top-dose activity change, negative = inhibition, usual class: inhibitors. 330,000 compounds, 2.3% hits; note: potency is the fitted concentration of half-maximal effect; nearly all actives have a fitted effect of over 55% in size
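Overnight (16 hr) co-exposure of 2,000 cells/well to 5-fluorouridine and compound at 37 °C preceded detection. Luciferase was quantified via ONE-Glo luminescence; loss of signal denotes inhibition.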
RORg inh: inhibitors of mouse ROR gamma transcriptional activity. P51450. Drosophila S2 Gal4-RORgamma UAS-luciferase reporter, 20 h. Potency, µM (doses to about 53.6 µM), inactives show at the top dose activity change, negative = inhibition, hits mostly inhibitors. 310,000 compounds, 5.4% hits. AID 2551; note: potency is the fitted concentration of half-maximal effect; nearly all actives have a fitted effect of over 60% in size
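Drosophila Schneider cells stably carrying a metallothionein-driven Gal4 DBD–ROR gamma fusion and a UAS-Photinus luciferase reporter were exposed to compound for 1 hr, then induced with copper sulfate (700 uM final) for 20 hr at ambient temperature before luminescence reading.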
ELG1 FLuc counter: luciferase inhibition in cell-free luciferin readout for ELG1 hits | 350 compounds, 3% hits | cell-free firefly luciferase luminescence counter-screen, ViewLux | shares compounds with ELG1 DNA repair | Potency, µM (series often up to 46.1 µM), inactives show top-dose activity change, negative = inhibition, hits mostly inhibitors; note: potency is the fitted concentration of half-maximal effect
ELG1-Luc inh: confirmation of human ELG1-dependent DNA repair inhibitors. shares compounds with ELG1 DNA repair. HEK293T ELG1-luciferase levels, luminescence; cells co-treated with 5-fluorouridine. Potency, µM (highest dose often 46.1 µM), inactives show at the highest dose activity change, negative = inhibition, usual class: inhibitors. 670 compounds, 68% hits. AID 624248; note: potency is the fitted concentration of half-maximal effect; nearly all actives have a fitted effect of over 55% in size
ELG1 MMS Luc: MMS-stimulated human ELG1 repair inhibition, confirmed | shares compounds with ELG1 DNA repair | HEK293T luciferase-tagged ELG1 level, MMS stimulated | Potency, µM (top dose mostly 46.1 µM), for the others: at the highest dose activity change, negative = inhibition, usual class: inhibitors | 670 compounds, 53% hits | AID 624249; note: potency is the fitted concentration of half-maximal effect; nearly all actives have a fitted effect of over 60% in size
ELG1 5FU viab: confirmation of ELG1 repair inhibitors: viability with 5FU | shares compounds with ELG1 DNA repair | cell viability with 5-FU, ELG1-dependent repair | Potency, µM (titrated, usually from 46.1 µM), for inactives: at the top dose activity change, negative = viability loss, actives largely listed as cytotoxic | 670 tested, under 10 active;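 note: ELG1-luc HEK293T cells cotreated with 5-fluorouridine at 10 µM final; potency is the fitted concentration of half-maximal effect; viability measured 16 h after compound addition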
ELG1 MMS cell: confirmation of ELG1 repair inhibitors: viability with MMS; shares compounds with ELG1 DNA repair; Cell viability with MMS, ELG1-dependent DNA repair; Potency, µM (top dose mostly 46.1 µM), inactives show at the top dose activity change, negative = viability loss, actives largely listed as cytotoxic; 670 compounds, 33% hits; AID 624251;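 note: ELG1-luc HEK293T cells co-treated with 10 µM MMS; potency is the fitted concentration of half-maximal effect; viability read 16 h after compound addition; nearly all actives have a fitted effect of over 60% in size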
ELG1 unstim viab: counter-screen for ELG1 repair inhibitors: unstimulated cell viability; shares compounds with ELG1 DNA repair; cell viability counter-screen, unstimulated, luminescence; Potency, µM (titrated, usually from 45.9 µM), for inactives: at the highest dose activity change, negative = loss of viability, usual class: cytotoxic; 900 compounds, 8% hits;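 note: potency is the fitted concentration of half-maximal effect; compound exposure lasted 16 hours before reading; nearly all actives have a fitted effect of over 55% in size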
FLuc biochem: counter-screen for ELG1 repair inhibitors: firefly luciferase inhibition; 350 compounds, 10% hits; shares compounds with ELG1 DNA repair; AID 624253; purified firefly luciferase, luminescence counter-screen; Potency, µM (titrated, usually from 57.5 µM), without a hit: at the top dose activity, negative = inhibition, actives largely listed as inhibitors; note: potency is the fitted concentration of half-maximal effect
The depositor's hits bear a star; u = inconclusive; x = no result given; [ ] = dose if it differs, or a comment. Unless noted, calls come from the whole dose curve; as a rule, active = well fitted curve in the direction sought with a large enough effect; inconclusive = small, poorly fitted or top-dose-only effect, or another doubt; inactive = no such curve, though single readings can be large; an effect the other way counts as inactive or inconclusive. % is set by controls: 0 for no effect and ±100 for the full control effect.

SMILES | Gal4-VP16 FLuc | TSHR antag | Coupling enz | ELG1 DNA repair | RORg inh | ELG1-Luc inh | ELG1 MMS Luc | ELG1 5FU viab | ELG1 MMS cell | ELG1 unstim viab | others
COc1ccccc1C1(O)CCN(CCCn2c3ccccc3c3ccccc32)CC1 | 4.3% | x | 4.3 | x | 8.1% | x | x | x | x | x
CCc1nn(CC(=O)NCCCN2CCOCC2)c(=O)c2cc3cc(F)ccc3n12 | -1.1% | 2.6 | -1.4 | 17.8% | 6.1% | x | x | x | x | x
CC(=O)N1CCC[C@@]2(CCN(Cc3nccs3)C2)C1 | 0.9% | x | 2.5 | x | -9.3% | x | x | x | x | x
O=C(c1ccc(NS(=O)(=O)c2ccc3[nH]c(=O)[nH]c3c2)cc1)N1CCCC(C(F)(F)F)C1 (stereo unspecified) | x | 4.8 | x | 2.9% | x | x | x | x | x | x
CC(=O)c1cc(F)ccc1OCC(=O)Nc1ccc2c(c1)OCO2 | x | -2.2 | x | u | x | x | x | x | x | -9.4%
Cc1ccccc1OCC(=O)Nc1ccc(C)c(S(=O)(=O)N2CCCCCC2)c1 | x | -16.2 | x | 1.3µM* | x | 28.1µM* | 6.28µM* | u | 8.88µM* | -19.1%
COc1ccc(-c2cnc(-c3cccnc3)o2)cc1 | -3.8% | x | -0.7 | x | u | x | x | x | x | 2.8%
COc1ccc(CNS(=O)(=O)c2csc(C(N)=O)c2)cc1OC | 4.2% | 3.1 | x | u | 2.4% | x | x | x | x | x
CCCCCCC1(C)NC(=S)N(c2ccccc2)N1 (stereo unspecified) | -2.9% | 1.8 | -1.3 | u | 7.08µM* | 19.1% | 23.6% | -7.7% | -14.9% | u
O/N=C/c1cn(-c2ccccc2)nc1-c1cccnc1 | 0.6% | 16.8 | -0.9 | 14.5% | 12.2% | x | x | x | x | x
COc1ccc(/C=C/C(=O)O/N=C(\N)c2ccccn2)cc1OC | x | 0.9 | x | u | x | x | x | x | x | -8.9%
Cc1sc2ncnc(NC3CCN(Cc4ccccc4)CC3)c2c1C | 15.8µM* | -26.5 | 0.6 | 2.06µM* | u | u | 1.25µM* | -4.1% | 1.58µM* | u
CCc1cc(-c2n[nH]c(C)c2-c2nc3ccccc3n2C)c(O)cc1O | 2.3% | -13.0 | -20.4 | u | -3.4% | x | x | x | x | x
COc1ccc(-c2cc(=O)oc3c(C)c(OC(=O)c4cccs4)ccc23)cc1 | 3.2% | -4.4 | 0.3 | 4.11µM* | -4.4% | 4.45µM* | u | -4.1% | -2.4% | -6.4%
Cc1ccc2[nH]c3c(c2c1)CCN(C)C3 | -13.4% | -10.3 | 0.2 | 0.7% | -1.9% | x | x | x | x | x
COc1ccccc1Nc1nc(N2CCOCC2)nc(N2CCOCC2)n1 | -13.5% | 6.4 | x | 1.64µM* | 1.2% | 7.92µM* | 1.7% | u | -2.1% | -7.9% | ELG1 FLuc counter=0.1%;FLuc biochem=3.6%
Cc1cccc2cc(CN(CCN3CCOCC3)C(=O)Nc3ccccc3F)c(=O)[nH]c12 | -6.5% | 14.2 | 1.6 | 3.26µM* | 8.1% | 3.97µM* | 30.0% | u | 4.2% | -12.4%
CCOc1ccccc1Nc1ccnc2cc(Cl)ccc12 | -1.5% | -2.1 | -3.4 | -9.9% | -15.5% | x | x | x | x | x
Fc1ccc(NC(=S)Nc2ccc(Cl)cc2Cl)cc1 | 7.1% | -7.1 | -0.5 | u | u | x | x | x | x | x
OCCN1CCN(c2ncnc3ccc(Br)cc23)CC1 | -3.9% | 11.5 | -3.5 | 2.06µM* | 7.5% | u | u | -2.3% | 4.9% | 4.1%
O=c1c2ccccc2oc2c1oc1ccccc12 | x | 7.5 | x | u | x | x | x | x | x | -14.7%
CCOC(=O)c1[nH]c2cc(OC)c(OC)cc2c1NC(=O)CN1CCN(c2ccc(OC)cc2)C(C)C1 (stereo unspecified) | -29.7% | 22.8 | -7.1 | 1.3µM* | u | 3.24µM* | 36.3µM* | u | u | 40.7µM* | ELG1 FLuc counter=u;FLuc biochem=-3.9%[115 µM]
Cc1ccc(-c2nc(NC(=O)c3cc(C(C)(C)C)nn3C)sc2C)cc1Cl | -1.9% | -0.4 | -10.2 | 4.61µM* | -13.4% | u | -18.9% | 2.5% | u | u
Cc1cccc(/C=C/c2onc(C)c2S(=O)(=O)N2CCC(C(=O)N3CCC(C)CC3)CC2)c1 | -11.5% | -3.8 | x | 1.83µM* | 11.9% | 1.25µM* | 13.2% | u | -6.0% | u
CN(CC(=O)Nc1ccccc1Br)C(=O)c1ccc(-c2ccc(Cl)cc2)o1 | 5.62µM* | -22.2 | x | 0.366µM* | u | u | 22.3µM* | -7.7% | 25µM* | u | ELG1 FLuc counter=15.6%;FLuc biochem=20.6µM*
Nc1[nH]n2c(=O)c3c(nc2c1N=Nc1ccc(Cl)cc1)CCCC3 | 2.0% | -5.8 | -0.2 | -11.5% | -34.4% | x | x | x | x | x
Cc1ccc(C)c(NC(=O)CCC(=O)NNS(=O)(=O)c2ccc(Cl)cc2)c1 | x | 1.0 | x | -10.8% | x | x | x | x | x | x
COc1ccc(-c2cc3cc4c(cc3cn2)OCO4)cc1 | x | -24.5 | x | u | x | x | x | x | x | u | ELG1 FLuc counter=-2.3%;FLuc biochem=0.411µM*
